In PubChem BioAssay (NCI) one finds growth data, which are given here for 13 compounds.

About 83,000 compounds went through this panel and 20% of them were active in at least one assay; those are over-represented in the sample as a whole.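 Compound tested at a single concentration for 48 hours in 96-well plates; a percent growth value below 10 was scored as active.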 Unmarked numbers belong to inactive results. The source made the active and inactive calls.

Among the test systems are DU-145 prostate; K-562 leukemia; MALME-3M melanoma; MDA-MB-231 breast; RXF 393 renal; SF-268 CNS; SF-295 CNS; SF-539 CNS; M14 melanoma; UACC-257 melanoma.
Assay in all cases: NCI-60 one-dose screen, 48 h (100 = growth as untreated, 0 = no growth, -100 = all killed)
Common to all, as to conditions: 10 µM unless noted

On to `COc1cccc(-c2nn(-c3ccccc3)cc2-c2ccnc(NCCNS(=O)(=O)c3ccccc3)c2)c1`, for which the growth in the test on DU-145 prostate is 57.5%; in the test with K-562 leukemia, 6.57% (active); in the test with MALME-3M melanoma, 69.1%; in the test with MDA-MB-231 breast, 18.4%; in the test on RXF 393 renal it was 63.7%; in the test on SF-268 CNS, 50%. The growth with SF-295 CNS is 20.6%; in the test on SF-539 CNS, 57.1%; in the test on M14 melanoma, 29.8%.

As for `O=c1c2sc3ncc(Br)cc3c2ncn1-c1cccc(Cl)c1`, the growth in the test with DU-145 prostate is 53.3%; in the test with K-562 leukemia it was 81.9%; with MALME-3M melanoma it was 52.5%; with MDA-MB-231 breast, 49.5%; in the test with RXF 393 renal, 73.6%; in the test with SF-268 CNS, 64.1%. In addition, the results for the growth in the test on SF-539 CNS, in the test on UACC-257 melanoma and with M14 melanoma were 81.4%, 88.4% and 76%, respectively.

For `CC(C)(C)CC(C)(C)c1ccc(OCCOCC[N+](C)(C)CC(=O)[O-])cc1`, the growth in the test on DU-145 prostate is 114%; in the test on K-562 leukemia, 105%; in the test with MALME-3M melanoma it was 102%; in the test with MDA-MB-231 breast, 112%; in the test on RXF 393 renal, 134%; in the test with SF-268 CNS it was 109%. Besides, the growth was 104% in the test with SF-539 CNS, 100% in the test with UACC-257 melanoma and 104% in the test on M14 melanoma.

Turning to `c1ccc2[nH]c(-c3cc(-c4ccc5c(c4)OCO5)n[nH]3)nc2c1`, the growth in the test with DU-145 prostate was 69.1%; in the test on K-562 leukemia, 36.3%; in the test on MALME-3M melanoma, 38.2%; in the test with MDA-MB-231 breast, 65%; in the test on RXF 393 renal, 59.6%; with SF-268 CNS, 70.5%. The growth is 52.4% in the test with SF-539 CNS, 66.4% in the test with UACC-257 melanoma and 45.8% in the test on M14 melanoma.

Turning to `COc1ccc2c(c1)C/C(=C\c1cc(-c3cc(OC)c(OC)c(OC)c3)n[nH]1)C2=O`, the growth in the test with DU-145 prostate is 113%; in the test with K-562 leukemia, 53.7%; in the test on MALME-3M melanoma, 108%; in the test on MDA-MB-231 breast, 78.9%; in the test with RXF 393 renal, 94.9%; in the test on SF-268 CNS, 100%. In addition, the growth was 89.5% with SF-539 CNS, 97.3% with UACC-257 melanoma and 100% in the test on M14 melanoma.

Turning to `O=S(=O)(NCCNc1cc(-c2cn(-c3ccccc3)nc2-c2cccc(O)c2)ccn1)c1ccc(Br)cc1`, the growth with DU-145 prostate is 52.2%; with K-562 leukemia it was 3.66% (active); with MALME-3M melanoma, 43.2%; with MDA-MB-231 breast it was 4.31% (active); with RXF 393 renal, 40.1%; in the test with SF-268 CNS, 36.1%. Further, the values for the growth in the test with SF-295 CNS, in the test with SF-539 CNS and in the test with M14 melanoma were 7.27% (active), 46.2% and 20.3%, respectively.

On to `COC(=O)[C@]12CC[C@@H](C)[C@H](C)[C@@H]1C1=CC[C@@H]3[C@@]4(C)C[C@@H](OC(C)=O)[C@H](O)[C@@](C)(CO)[C@@H]4[C@H](O)C[C@@]3(C)[C@]1(C)CC2`, for which the growth in the test with DU-145 prostate was -100% (active); in the test on K-562 leukemia, -62.7% (active); in the test on MALME-3M melanoma it was -69.1% (active); in the test on MDA-MB-231 breast, -62.3% (active); in the test with RXF 393 renal, -88.9% (active); in the test with SF-268 CNS, -84% (active). Further, the growth was -92.2% (active) with SF-295 CNS, -90% (active) with SF-539 CNS and -69.1% (active) in the test with M14 melanoma.

Take `NC(Cc1ccc(O)cc1)C(=O)N/N=C/c1ccccc1O` (configuration not stated): the growth in the test on DU-145 prostate is 105%; in the test on K-562 leukemia, 105%; in the test on MALME-3M melanoma it was 80.2%; in the test with MDA-MB-231 breast, 109%; in the test with RXF 393 renal, 115%; in the test on SF-268 CNS, 104%. Moreover, the growth in the test on SF-539 CNS was 104%; in the test on UACC-257 melanoma it was 101%; with M14 melanoma, 98.7%.

In the case of `CC(Cc1ccco1)C(=O)NC(N)=O` (configuration not stated), the growth in the test with DU-145 prostate was 109%; in the test with K-562 leukemia, 110%; in the test with MALME-3M melanoma, 103%; in the test on MDA-MB-231 breast, 110%; with RXF 393 renal it was 96.7%; with SF-268 CNS, 104%. The growth in the test with SF-295 CNS is 94.6%; in the test with SF-539 CNS, 97.8%; with M14 melanoma, 101%.

`COc1cc(-c2cc(-c3nc4cc(Cl)c(Cl)cc4[nH]3)[nH]n2)cc(OC)c1OC`: the growth is 92.5% with DU-145 prostate; 17.5% with K-562 leukemia; 46.4% with MALME-3M melanoma; 74% in the test with MDA-MB-231 breast; 70.6% in the test on RXF 393 renal; 96.5% in the test on SF-268 CNS. Further, the growth with SF-539 CNS was 77.8%; in the test with UACC-257 melanoma, 88%; with M14 melanoma, 62.3%.

On to `COc1ccc(-c2cc(/C=C/C(=O)c3ccc(OC)c(OC)c3)[nH]n2)cc1`, for which the growth was 0.792% (active) with DU-145 prostate; -29.8% (active) in the test with K-562 leukemia; 63.1% in the test with MALME-3M melanoma; 28.8% in the test on MDA-MB-231 breast; 8.62% (active) in the test on RXF 393 renal; 7.76% (active) in the test with SF-268 CNS. For the same compound, the growth in the test on SF-539 CNS is -50.7% (active); in the test with UACC-257 melanoma, 73.9%; with M14 melanoma, 41.8%.

With `Cc1ccc(N(CC(=O)Nc2ccc(S(=O)(=O)N3CCC(N4CCCC4)CC3)cc2)S(=O)(=O)c2ccc(Cl)cc2)cc1`, the growth is 9.76% (active) in the test with DU-145 prostate; -44.9% (active) with K-562 leukemia; -81.2% (active) in the test on MALME-3M melanoma; -42.9% (active) in the test with MDA-MB-231 breast; -70.8% (active) with RXF 393 renal; 34.8% in the test with SF-268 CNS. Moreover, the growth with SF-295 CNS was -64.5% (active); in the test with SF-539 CNS, -89.7% (active); in the test on M14 melanoma it was -68.8% (active).

Consider `COc1ccc(C(=O)c2cc(OC)c(OC)c(OC)c2)cc1/C=C/C(=O)c1cc(OC)c(OC)c(OC)c1`, for which the growth with DU-145 prostate is 83.4%; in the test with K-562 leukemia, 99.8%; in the test with MALME-3M melanoma it was 86.1%; in the test on MDA-MB-231 breast, 62.8%; with RXF 393 renal, 70%; in the test with SF-268 CNS it was 88.7%. The growth with SF-539 CNS was 94%; in the test with UACC-257 melanoma it was 81.6%; with M14 melanoma, 81.4%.
